From PubChem BioAssay AID2284419 (EPA ToxCast)
Inconclusive results are not listed. Calls of active or inactive are those of the source. Rule for the calls: active = hit-call score of the fitted dose curve at least 0.9, where 1 is the maximum; inconclusive = response in the unintended direction; inactive = score below 0.9.

system: SRY-box transcription factor 2 (SOX2) Protein Expression, Deisenroth Lab, SOX2 (gene 6657); experiment: CCTE_Deisenroth_DEVTOX-GLR_Meso_SOX2: CCTE's DevTox GLR-Meso Assay Evaluation of SRY-box transcription factor 2 (SOX2) Protein Expression, Deisenroth Lab
Protocol: CCTE_Deisenroth_DEVTOX-GLR_Meso assay is a cell-based, multiplex-readout assay that uses RUES2-GLR, a human pluripotent cell line, with measurements taken at 48 hours after chemical dosing in a 384-well microplateCCTE_Deisenroth_DEVTOX-GLR_Meso_SOX2 is 1 of 4 assay components calculated from the CCTE_Deisenroth_DEVTOX-GLR_Meso assay and it measures an the percentage of cells in an ectoderm state. Using a type of inducible fluorescent protein reporter, gain-of-signal activity can be used to understand changes in gene expression with fluorescent microscopy. The percentage of SOX2+ cells are determined by calculating the number of SOX2+ cells divided by the cell count. To generalize the intended target to other relatable targets, this assay component is annotated to the transcription factor intended target family, where the subfamily is SRY-related HMG-box.Data from the assay component CCTE_Deisenroth_DEVTOX-GLR_Meso_SOX2 was analyzed as 1 assay endpoint. The endpoint is the percent SOX2+ cell population minus the 0.2% DMSO control in the CCTE_Deisenroth_DEVTOX-GLR_Meso assay. Furthermore, this assay endpoint can be referred to as a secondary readout, because this assay has produced multiple assay endpoints where this one serves as a measure of ectoderm differentiation.
All assay protocols are aligned to the DevTox GLR-Endo assay workflow. Cells are seeded into 384-well microplates for 24 hours prior to initiating differentiation in defined media for a total duration of 48 hours. A total of two chemical exposures are administered in 24-hour intervals during the 48-hour differentiation period. At the assay termination point, cells are fixed and stained with a fluorescent dye demarcating the nucleus. High-content imaging is used to acquire brightfield and fluorescent channel images across 5 fields per well. Cell identification and mean biomarker fluorescence intensities are calculated with image analysis software to determine the total cell counts for viability assessment and the biomarker expression frequency for each lineage-dependent assay. A typical experimental design tests a 10-point concentration series (1 nM - 200 uM) for 28 compounds in single technical replicate. Assay plate controls include non-differentiated pluripotent cells (baseline control), lineage-specific differentiated cells (differentiation control), and DMSO solvent exposed differentiated cells (solvent control). Experiments typically comprise a minimum of four experimental replicates (n=4).

| SMILES | AC50 | outcome |
| --- | --- | --- |
| O=C1NC(=O)C(c2ccccc2)(c2ccccc2)N1 | 180 µM (active) | – |
| Nc1cccc2c1C(=O)N(C1CCC(=O)NC1=O)C2=O (stereo not given) | – | inactive |
| CN(Cc1cnc2nc(N)nc(N)c2n1)c1ccc(C(=O)N[C@@H](CCC(=O)O)C(=O)O)cc1 | 0.0688 µM (active) | – |
| O=c1[nH]cc(F)c(=O)[nH]1 | 19.9 µM (active) | – |
| CC(=O)Nc1ccc(O)cc1 | – | inactive |
| CC1=C(/C=C/C(C)=C/C=C/C(C)=C\C(=O)O)C(C)(C)CCC1 | 18.8 µM (active) | – |
| CC1(C)S[C@@H]2[C@H](NC(=O)Cc3ccccc3)C(=O)N2[C@H]1C(=O)O | – | inactive |
| Nc1nc2ncc(CNc3ccc(C(=O)N[C@@H](CCC(=O)O)C(=O)O)cc3)nc2c(=O)[nH]1 | – | inactive |
| CS(=O)(=O)OCCCCOS(C)(=O)=O | 124 µM (active) | – |
| O=C1CCC(N2C(=O)c3ccccc3C2=O)C(=O)N1 (stereo not given) | – | inactive |
| CC1=C(/C=C/C(C)=C/C=C/C(C)=C/C(=O)O)C(C)(C)CCC1 | 7.53 µM (active) | – |
| CC/C(=C(/CC)c1ccc(O)cc1)c1ccc(O)cc1 | 3.63 µM (active) | – |
| CC(C)(c1ccc(O)cc1)c1ccc(O)cc1 | 56.6 µM (active) | – |
| CCN(CC)CCNC(=O)c1c(C)[nH]c(/C=C2\C(=O)Nc3ccc(F)cc32)c1C | 0.194 µM (active) | – |
| O=C1NS(=O)(=O)c2ccccc21 | – | inactive |
